Reference: the supplement of paper PMC12669032

Experiments:
Test in all cases: growth AUC relative to DMSO control (median of replicates) (fraction); higher = more growth (less inhibition), active = hit call of the paper
Conditions in all cases: 20 µM; 24 h;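 active = AUC reduced over 20% with Padj below 0.05 in at least 2 of 3 replicates; inactive = otherwise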
Akkermansia muciniphila = test system: Akkermansia muciniphila
Summary of the method: (§1)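 In round-bottom 96-well plates sealed with pierced gas-permeable seals, gut bacterial monocultures in mGAM were grown anaerobically at 37 °C from OD600 0.05 with 20 µM compound (1% DMSO). OD600 readings were taken hourly for 24 h, and the minimum OD was set to 0. Area under the growth curve was then normalised to the plate median of solvent-only wells, or to row and column medians on the industrial chemical plate. The value given is the median of three biological replicates grown on separate days.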

Bacteroides caccae = test system: Bacteroides caccae
Summary of the method: as §1

Bacteroides clarus = test system: Bacteroides clarus
Summary of the method: as §1

Bacteroides dorei = test system: Bacteroides dorei
Summary of the method: as §1

Bacteroides stercoris = test system: Bacteroides stercoris
Summary of the method: as §1

[1] = test system: Bacteroides thetaiotaomicron
Summary of the method: as §1

Bacteroides uniformis = test system: Bacteroides uniformis
Summary of the method: as §1

[2] = test system: Bifidobacterium longum subsp. longum
Summary of the method: as §1

Clostridium difficile = test system: Clostridium difficile
Summary of the method: as §1

Collinsella aerofaciens = test system: Collinsella aerofaciens
Summary of the method: as §1

Coprococcus comes = test system: Coprococcus comes
Summary of the method: as §1

Escherichia coli ED1a = test system: Escherichia coli ED1a
Summary of the method: as §1

Escherichia coli IAI1 = test system: Escherichia coli IAI1
Summary of the method: as §1

Eubacterium rectale = test system: Eubacterium rectale
Summary of the method: as §1

[3] = test system: Fusobacterium nucleatum subsp. animalis
Summary of the method: as §1

Lactobacillus gasseri = test system: Lactobacillus gasseri
Summary of the method: as §1

Lactobacillus paracasei = test system: Lactobacillus paracasei
Summary of the method: as §1

Odoribacter splanchnicus = test system: Odoribacter splanchnicus
Summary of the method: as §1

[4] = test system: Parabacteroides distasonis
Summary of the method: as §1

Parabacteroides merdae = test system: Parabacteroides merdae
Summary of the method: as §1

Measured: growth AUC

CCC(C)c1ccccc1OC(=O)NC (stereo not given)
inactive: Akkermansia muciniphila 0.869 | Bacteroides caccae 1.03 | Bacteroides clarus 0.975 | Bacteroides dorei 1.01 | Bacteroides stercoris 0.961 | [1] 0.981 | Bacteroides uniformis 0.978 | [2] 0.976 | Clostridium difficile 1 | Collinsella aerofaciens 0.986 | Coprococcus comes 1.01 | Escherichia coli ED1a 0.968 | Escherichia coli IAI1 0.974 | Eubacterium rectale 0.964 | [3] 0.998 | Lactobacillus gasseri 1.07 | Lactobacillus paracasei 0.918 | Odoribacter splanchnicus 1.08 | [4] 1.03 | Parabacteroides merdae 0.986

CCOP(=S)(OCC)SCn1c(=O)oc2cc(Cl)ccc21
inactive: Akkermansia muciniphila 0.99 | Bacteroides caccae 0.921 | Bacteroides clarus 0.94 | Bacteroides dorei 0.936 | Bacteroides stercoris 0.831 | [1] 0.945 | Bacteroides uniformis 0.927 | [2] 0.943 | Clostridium difficile 0.978 | Collinsella aerofaciens 0.991 | Coprococcus comes 1 | Escherichia coli ED1a 0.981 | Escherichia coli IAI1 0.974 | Eubacterium rectale 1 | [3] 0.93 | Lactobacillus gasseri 0.918 | Lactobacillus paracasei 0.994 | Odoribacter splanchnicus 0.979 | [4] 0.892 | Parabacteroides merdae 0.955

CO/N=C(/C1=NOCCO1)c1ccccc1Oc1ncnc(Oc2ccccc2Cl)c1F
active: [4] 0.678
inactive: Akkermansia muciniphila 0.963 | Bacteroides caccae 0.987 | Bacteroides clarus 0.957 | Bacteroides dorei 0.938 | Bacteroides stercoris 0.941 | [1] 0.961 | Bacteroides uniformis 0.963 | [2] 0.845 | Clostridium difficile 0.948 | Collinsella aerofaciens 1.02 | Coprococcus comes 0.962 | Escherichia coli ED1a 0.967 | Escherichia coli IAI1 1.03 | Eubacterium rectale 0.963 | [3] 0.978 | Lactobacillus gasseri 0.992 | Lactobacillus paracasei 1 | Odoribacter splanchnicus 0.974 | Parabacteroides merdae 0.892

COCC(C)N(C(=O)CCl)c1c(C)csc1C (stereo not given)
inactive: Akkermansia muciniphila 1.35 | Bacteroides caccae 1.03 | Bacteroides clarus 1.01 | Bacteroides dorei 0.929 | Bacteroides stercoris 1.04 | [1] 0.973 | Bacteroides uniformis 0.93 | [2] 0.841 | Clostridium difficile 0.847 | Collinsella aerofaciens 0.922 | Coprococcus comes 1.02 | Escherichia coli ED1a 0.976 | Escherichia coli IAI1 0.993 | Eubacterium rectale 1.16 | [3] 0.825 | Lactobacillus gasseri 0.806 | Lactobacillus paracasei 1.01 | Odoribacter splanchnicus 0.822 | Parabacteroides merdae 1
active: [4] 0.683

CSc1nc(NC(C)C)nc(NC(C)C)n1
inactive: Akkermansia muciniphila 0.876 | Bacteroides caccae 1.02 | Bacteroides clarus 0.976 | Bacteroides dorei 1.01 | Bacteroides stercoris 0.95 | [1] 0.949 | Bacteroides uniformis 0.983 | [2] 1.08 | Clostridium difficile 1.02 | Collinsella aerofaciens 1.04 | Coprococcus comes 0.999 | Escherichia coli ED1a 1.01 | Escherichia coli IAI1 0.976 | Eubacterium rectale 0.917 | [3] 0.922 | Lactobacillus gasseri 1.12 | Lactobacillus paracasei 0.944 | Odoribacter splanchnicus 0.981 | [4] 1.02 | Parabacteroides merdae 0.991

CCC(C)n1c(=O)[nH]c(C)c(Br)c1=O (stereo not given)
inactive: Akkermansia muciniphila 1.12 | Bacteroides caccae 0.833 | Bacteroides clarus 0.99 | Bacteroides dorei 0.952 | Bacteroides stercoris 1.13 | [1] 0.911 | [2] 1.02 | Clostridium difficile 0.945 | Collinsella aerofaciens 0.96 | Coprococcus comes 1.02 | Escherichia coli ED1a 0.979 | Escherichia coli IAI1 0.94 | Eubacterium rectale 1.07 | [3] 1.01 | Lactobacillus gasseri 0.869 | Lactobacillus paracasei 1.03 | Odoribacter splanchnicus 0.461 | [4] 0.926 | Parabacteroides merdae 0.891
active: Bacteroides uniformis 0.775

N#Cc1cc(Br)c(O)c(Br)c1
inactive: Akkermansia muciniphila 1.11 | Bacteroides caccae 0.896 | Bacteroides clarus 0.951 | Bacteroides dorei 0.924 | Bacteroides stercoris 0.875 | [1] 0.997 | Bacteroides uniformis 0.988 | [2] 1.05 | Clostridium difficile 0.98 | Collinsella aerofaciens 0.968 | Coprococcus comes 0.996 | Escherichia coli ED1a 0.907 | Eubacterium rectale 1.28 | [3] 0.864 | Lactobacillus gasseri 0.903 | Lactobacillus paracasei 0.988 | Odoribacter splanchnicus 1.1 | [4] 0.915 | Parabacteroides merdae 0.94
active: Escherichia coli IAI1 0.773

COP(=S)(OC)SCC(=O)N(c1ccc(Cl)cc1)C(C)C
inactive: Akkermansia muciniphila 0.942 | Bacteroides caccae 0.983 | Bacteroides clarus 0.965 | Bacteroides dorei 0.965 | Bacteroides stercoris 1.03 | [1] 0.929 | Bacteroides uniformis 0.912 | [2] 1.02 | Clostridium difficile 1.01 | Collinsella aerofaciens 0.993 | Coprococcus comes 1.04 | Escherichia coli ED1a 0.988 | Escherichia coli IAI1 0.976 | Eubacterium rectale 0.964 | [3] 0.985 | Lactobacillus gasseri 1.03 | Lactobacillus paracasei 1.04 | Odoribacter splanchnicus 1 | [4] 0.861 | Parabacteroides merdae 0.924

CCOCN(C(=O)CCl)c1c(C)cccc1CC
inactive: Akkermansia muciniphila 0.969 | Bacteroides caccae 1.01 | Bacteroides clarus 0.995 | Bacteroides dorei 1.04 | Bacteroides stercoris 1 | [1] 0.967 | Bacteroides uniformis 0.968 | [2] 0.986 | Clostridium difficile 0.983 | Collinsella aerofaciens 1.03 | Coprococcus comes 1.01 | Escherichia coli ED1a 1 | Escherichia coli IAI1 1.04 | Eubacterium rectale 0.983 | [3] 1.04 | Lactobacillus gasseri 1.03 | Lactobacillus paracasei 1.05 | Odoribacter splanchnicus 1.01 | [4] 1.03 | Parabacteroides merdae 0.974

O=S1(=O)OCC2C(CO1)C1(Cl)C(Cl)=C(Cl)C2(Cl)C1(Cl)Cl (stereo not given)
inactive: Akkermansia muciniphila 1.39 | Bacteroides caccae 0.997 | Bacteroides clarus 0.945 | Bacteroides dorei 0.962 | Bacteroides stercoris 0.765 | [1] 0.984 | Bacteroides uniformis 0.914 | [2] 1.11 | Clostridium difficile 1 | Collinsella aerofaciens 0.993 | Coprococcus comes 1.01 | Escherichia coli ED1a 0.991 | Escherichia coli IAI1 1 | Eubacterium rectale 1.01 | [3] 0.935 | Lactobacillus gasseri 0.919 | Lactobacillus paracasei 1.02 | Odoribacter splanchnicus 1.02 | [4] 1.09 | Parabacteroides merdae 0.955

CO/C=C(/C(=O)OC)c1ccccc1Oc1cc(Oc2ccccc2C#N)ncn1
inactive: Akkermansia muciniphila 1.05 | Bacteroides caccae 1.01 | Bacteroides clarus 0.967 | Bacteroides dorei 0.997 | Bacteroides stercoris 0.864 | [1] 0.965 | Bacteroides uniformis 0.914 | [2] 0.977 | Clostridium difficile 0.973 | Collinsella aerofaciens 0.994 | Coprococcus comes 0.964 | Escherichia coli ED1a 0.991 | Escherichia coli IAI1 0.976 | Eubacterium rectale 0.948 | [3] 0.969 | Lactobacillus gasseri 0.908 | Lactobacillus paracasei 1.06 | Odoribacter splanchnicus 0.959 | [4] 0.9 | Parabacteroides merdae 0.955

CNC(=O)Oc1cccc2c1OC(C)(C)C2=O
inactive: Akkermansia muciniphila 1.05 | Bacteroides caccae 1.03 | Bacteroides clarus 1.03 | Bacteroides dorei 1.02 | Bacteroides stercoris 1.04 | [1] 1.02 | Bacteroides uniformis 1.05 | [2] 1.02 | Clostridium difficile 1.01 | Collinsella aerofaciens 1.01 | Coprococcus comes 1.05 | Escherichia coli ED1a 1.03 | Escherichia coli IAI1 1.02 | Eubacterium rectale 1.04 | [3] 1.15 | Lactobacillus gasseri 0.878 | Lactobacillus paracasei 1.04 | Odoribacter splanchnicus 1.02 | [4] 0.955 | Parabacteroides merdae 0.99

COP(=S)(OC)SC(CC(=O)O)C(=O)O (stereo not given)
inactive: Akkermansia muciniphila 0.974 | Bacteroides caccae 1.01 | Bacteroides clarus 0.963 | Bacteroides dorei 0.986 | Bacteroides stercoris 1.06 | [1] 0.991 | Bacteroides uniformis 0.99 | [2] 1.01 | Clostridium difficile 1 | Collinsella aerofaciens 1.05 | Coprococcus comes 1.01 | Escherichia coli ED1a 1.02 | Escherichia coli IAI1 0.974 | Eubacterium rectale 0.884 | [3] 1.01 | Lactobacillus gasseri 1.03 | Lactobacillus paracasei 0.972 | Odoribacter splanchnicus 1.14 | [4] 0.956 | Parabacteroides merdae 0.976

Oc1ccccc1-c1ccccc1
inactive: Akkermansia muciniphila 1.03 | Bacteroides caccae 1.04 | Bacteroides clarus 1.03 | Bacteroides dorei 1.02 | Bacteroides stercoris 1.04 | [1] 1.01 | Bacteroides uniformis 1.01 | [2] 0.965 | Clostridium difficile 1.04 | Collinsella aerofaciens 1.01 | Coprococcus comes 1 | Escherichia coli ED1a 1.02 | Escherichia coli IAI1 1.05 | Eubacterium rectale 0.984 | [3] 0.988 | Lactobacillus gasseri 1.08 | Lactobacillus paracasei 0.923 | Odoribacter splanchnicus 1.03 | [4] 0.976 | Parabacteroides merdae 1.04

Cc1cc(C)nc(NC(=O)NS(=O)(=O)c2ccccc2C(=O)OC2COC2)n1
active: [1] 0.752
inactive: Akkermansia muciniphila 1.03 | Bacteroides caccae 0.952 | Bacteroides clarus 0.973 | Bacteroides dorei 0.945 | Bacteroides stercoris 1.04 | Bacteroides uniformis 1.03 | [2] 0.858 | Clostridium difficile 1.05 | Collinsella aerofaciens 0.98 | Coprococcus comes 0.97 | Escherichia coli ED1a 0.986 | Escherichia coli IAI1 0.983 | Eubacterium rectale 1.07 | [3] 1.02 | Lactobacillus gasseri 0.884 | Lactobacillus paracasei 1.08 | Odoribacter splanchnicus 1.01 | [4] 1.02 | Parabacteroides merdae 0.997
